This is a sample that favours compounds with a hit; in the whole collection about 11% have one here.
Pf growth 48h = inhibits P. falciparum growth in the first generation, 48 h. Potency, µM (titrated, usually from 28.7 µM), for the others: at the highest dose activity change, negative = inhibition, most hits filed as inhibitors. P. falciparum luciferase growth in erythrocytes, 48 h. 5.9% of 310,000 active. AID 504832; note: % is set by controls: 0 for no effect and ±100 for the full control effect
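Here the parasites carry a stable luciferase gene and grow inside erythrocytes in Albumax-based RPMI medium with compound for one erythrocytic cycle. Activity is scored as loss of luminescent signal.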
Pf growth 96h = inhibits malaria parasite growth, 96 h. Potency, µM (doses to about 28.7 µM), without a hit: at the top dose activity change, negative = inhibition, actives largely listed as inhibitors. 6.9% of 320,000 active. P. falciparum luciferase reporter growth, 96 h; note: % is set by controls: 0 for no effect and ±100 for the full control effect
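Parasite growth measured via integrated firefly luciferase reporter in P. falciparum. Infected erythrocytes at 2% hematocrit, 0.05% parasitemia final were treated 96 hours at 37 C under 5% CO2, and luminescence was read.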
NS1 function inh = blocks influenza NS1 protein function; AID 2326; 0.4% of 270,000 active; Potency, µM (series often up to 46.1 µM), without a hit: at the top dose activity, positive = more growth; calls by dose curve; note: actives are rising curves; nearly all actives have a fitted effect of over 50% in size
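In this qHTS, NS1 from influenza A is expressed in budding yeast, where it slows growth. Cells are switched from glucose to 2% galactose medium (pH 6.0, -URA), treated with compound, and growth recovery is read at OD600.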
HCV inh = blocks hepatitis C virus. Huh7.5.1 HCVcc-Cre infection, luciferase reporter, 44 h. Potency, µM (doses to about 41.8 µM), for the others: at the highest dose activity change, negative = inhibition, hits mostly inhibitors. 3.4% of 340,000 active. AID 651820; note: % is set by controls: 0 for no effect and ±100 for the full control effect
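Luciferase read-out (15 sec integration) after a 15 min room-temperature substrate step quantifies HCVcc-Cre infection. Cells, 1,000 per well, had compound added 4 h post-plating, then virus at ~0.5 moi, and were cultured 44 h.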
Vaccinia mCherry = inhibitors of vaccinia virus infection (mCherry reporter signal); Vaccinia virus mCherry reporter infection, fluorescence; Potency, µM (top dose mostly 36.5 µM), without a hit: at the top dose activity change, negative = inhibition, hits mostly inhibitors; 0.63% of 310,000 active; AID 720579; calls by dose curve; tested in A549 cells; note: % is set by controls: 0 for no effect and ±100 for the full control effect; nearly all actives have a fitted effect of over 35% in size
VACV Venus inh = inhibitors of vaccinia virus (Venus reporter) | Potency, µM (doses to about 36.5 µM), without a hit: top-dose activity change, negative = inhibition, most hits filed as inhibitors | Vaccinia virus Venus reporter expression, fluorescence | 0.46% of 330,000 active; calls by dose curve; tested in A549 cells; note: % is set by controls: 0 for no effect and ±100 for the full control effect; nearly all actives have a fitted effect of over 30% in size
* = called active by the depositor; i = inactive; ? = inconclusive; / = no result shown; [ ] = remark or other dose. Unless noted, calls come from the whole dose curve; as a rule, active = well fitted inhibition curve with a large enough effect; inconclusive = small, poorly fitted or top-dose-only effect, or another doubt; inactive = no such curve, though single readings can be large or run the other way. Potency is the fitted concentration of half-maximal effect.

SMILES | Pf growth 48h | Pf growth 96h | NS1 function inh | HCV inh | Vaccinia mCherry | VACV Venus inh
O=C(COc1ccc2c(-c3ccccc3)cc(=O)oc2c1)NCc1ccccn1 | 8.9% | 9.5% | 4.5% | 11.7% | 4.2% | -7.5%
O=C(NNc1nc2ccccc2s1)c1ccc(F)cc1 | 13.1µM* | ? | -21.3% | 0.0% | -16.6% | -0.8%
COc1ccc2nc(C)cc(Sc3nc4ccccc4s3)c2c1 | ? | ? | -50.2% | ? | 0.794µM* | 1.41µM*
COc1ccc(Cn2nnnc2C(CC(C)C)N2CCN(c3ccccc3)CC2)cc1 (stereo not given) | 7.38µM* | 11.9% | -104.1% | -21.6% | / | -17.8%
COc1cc(NC(=O)COc2cccc(OC)c2)cc(OC)c1 | 8.6% | 5.22µM* | -12.0% | -21.3% | 20.9% | 0.0%
COC(=O)c1ccccc1NC(=O)CN(CCc1ccccc1)S(C)(=O)=O | 1.2% | 4.3% | ? | 4.3% | / | /
Cn1c2c(c3ccccc31)CCN1CCC[C@]21c1ccccc1 | 1.4%[0.00184 µM] | 8.28µM* | -1.2% | ? | / | /
COc1ccc(NC(=O)c2ccco2)c([N+](=O)[O-])c1 | 132.2% | -10.0% | 2.6% | -5.8% | -14.7% | -14.8%
O=C(CSc1nnc(NC(=O)c2ccccc2[N+](=O)[O-])s1)NCC1CCCO1 (stereo not given) | 21.1% | 13.1µM* | 11.4% | 0.0% | -14.7% | -8.1%
COc1ccc(C2=NS(=O)(=O)N(C)C(C(=O)NCc3ccccn3)=C2)cc1 | -7.9% | 6.7% | 5.5% | 3.3% | -21.3% | -2.7%
Cc1ccccc1OCCOC(=O)c1c(-c2ccccc2)noc1C | 11.7µM* | ? | -34.1% | -23.6% | -12.5% | -25.5%
Cc1ccc(OCCn2c(Br)nc3c2c(=O)n(C)c(=O)n3C)cc1 | ? | -6.6% | 6.8% | 8.91µM* | / | /
O=C(NN=C1CCCC1)c1cccc(O)c1 | 57.6% | -33.5% | -4.4% | 13.8% | / | /
O=C1CC(N2CCN(c3nc4ccccc4s3)CC2)C(=O)N1Cc1cccs1 (stereo not given) | -8.9% | / | -148.4% | 14.1µM* | / | ?
ClC1=C(Cl)C(Cl)=C(Cl)C1=C/C=C/c1ccccc1 | ? | ? | 5.9% | 8.91µM* | / | /
O=C(CN1CCN(Cc2ccccc2Cl)C1=O)NCc1ccccn1 | 12.7% | -3.9% | 3.1% | 2.9% | / | /
C=CCn1c(=O)c2ccccc2n2c(SCC(=O)NCc3cccs3)nnc12 | / | ? | -4.5% | -4.9% | / | -7.9%
CCCCCC(=O)OC(CN1CCCCC1)CN1CCCC1=O (stereo not given) | 14.7% | 10.4µM* | ? | 0.2% | / | -7.6%
COc1cc(C(=O)Nc2ccc3c(c2)N(C(=O)CCN(C)C)c2ccccc2CC3)cc(OC)c1OC | 10.4µM* | 9.28µM* | -2.0% | ? | -0.2% | -7.0%
CCCCNC(=O)COC(=O)c1ccc(F)cc1Cl | 41.2% | 34.2% | / | 6.7% | -14.9% | -10.5%
Cc1ccc2[nH]c(=O)c3cc(C(=O)N(C)Cc4ccco4)sc3c2c1 | / | -19.2% | -49.0% | ? | 0.2% | -6.7%
Cc1ccc(-c2nc3c4ccccc4ccn3c2Cc2ccccc2C(F)(F)F)cc1 | / | / | / | / | 14.1% | -1.0%
CC(C)(C)n1nnnc1C(c1ccc(C(F)(F)F)cc1)N(Cc1ccc(F)cc1)Cc1ccco1 (stereo not given) | 1.85µM* | -18.4% | -6.4% | -13.5% | / | ?
CCOC(=O)N1CCN(C(=O)/C(=C/c2ccc(OC)cc2)NC(=O)c2ccccc2)CC1 | -0.3% | ? | -9.8% | -1.0% | / | /
Cc1ccc2c(Cl)cc(Cl)c(OCC(=O)NC(C)(C)C)c2n1 | 11.7µM* | ? | / | 22.4µM* | / | /
SMILES | Pf growth 48h | Pf growth 96h | NS1 function inh | HCV inh | Vaccinia mCherry | VACV Venus inh
Fc1ccc(C2=CC(c3cccs3)n3nnnc3N2)cc1 (stereo not given) | 25.3% | 20.2% | 7.5% | 15.8% | 1.2% | 8.2%
COC(=O)[C@@]1(C)[C@H]2C(=O)N(C)C(=O)[C@H]2[C@H]2CN=C(SCc3ccc(C#N)cc3)N21 | / | / | / | 0.562µM* | i | 7.1%
Cc1nnc(NC(=O)CCS(=O)(=O)c2ccccc2)s1 | ? | 9.5% | 10.8% | -22.6% | ? | -21.2%
O=C(CCCOc1ccc(Cl)cc1)N1CCCCC1 | 70.3% | / | -18.3% | 7.5% | -7.8% | -12.2%
Cc1ccc(NC(=O)c2ccc(N/N=C/c3cccc(O)c3)c([N+](=O)[O-])c2)cc1 | ? | 5.22µM* | 8.1% | ? | i | ?
CCC(Oc1ccccc1)C(=O)Nc1ccccc1C(=O)N1CCN(C)CC1 (stereo not given) | -3.7% | -4.4% | 8.5% | / | i | -1.8%
COc1ccccc1/C=N/NC(=O)c1nnn(-c2nonc2N)c1-c1ccccc1 | / | / | / | -21.0% | -5.3% | -3.7%
Cc1ccc(-c2csc3nc[nH]c(=S)c23)cc1C | ? | 10.4µM* | 26.9% | ? | -25.0% | -26.3%
Cc1csc(NC(=O)c2cc(=O)[nH]c3ccc(S(=O)(=O)N4CCOCC4)cc23)n1 | 7.2% | 31.3% | / | -7.0% | i | -7.9%
C[C@H]1C=CC(=O)O[C@H]1c1ccccc1 | / | / | / | 14.8% | ? | 3.16µM*
COc1ccc(-c2csc3nc[nH]c(=O)c23)cc1OC | -19.3% | -4.4% | 0.1% | -3.8% | i | -12.6%
COc1ccc(Cc2nc3c4c(ncn3n2)Oc2ccc3ccccc3c2C4c2ccc(OC)c(OC)c2)cc1 (stereo not given) | 1.65µM* | ? | 4.9% | ? | i | -12.5%
CN(C)c1cc[n+](CC(=O)Nc2cccc([N+](=O)[O-])c2)cc1 | ? | ? | ? | 11.2% | / | /
CCOc1ccccc1CNC(=O)CSc1n[nH]c(-c2ccccc2Cl)n1 | / | / | / | / | -20.4% | -14.8%
CN1C(=O)N(CC(=O)N2CCN(S(=O)(=O)/C=C/c3ccccc3)CC2)C(=O)C12CCCCC2 | ? | -14.3% | / | -6.4% | / | /
Cc1ccc(C(c2nnnn2C(C)(C)C)N(Cc2ccco2)Cc2cccs2)cc1 (stereo not given) | 13.1µM* | / | -41.0% | ? | / | -12.0%
Cn1c(CCCCCN)nc2ccccc21 | ? | 10.4µM* | -5.9% | 0.4% | -11.8% | -5.9%
CCOC(=O)c1sc2nc(SCC(=O)N(CC)CC)n(CCCN3CCCC3=O)c(=O)c2c1C | 2.08µM* | -92.4% | / | -8.0% | -8.2% | -11.0%
Cc1cc(C(=O)CSc2nc3ccccc3[nH]2)c(C)n1Cc1ccco1 | 57.1% | 0.0% | 2.5% | ? | -5.3% | -19.6%
